# Results as given in PubChem BioAssay (NCATS).
# A number with no mark means an inactive call. Records with an inconclusive call do not appear. Active and inactive are the calls of the source. Unless noted, calls follow the shape of the dose curve; as a rule, active = well fitted curve in the direction sought with a large enough effect; inconclusive = small, poorly fitted or top-dose-only effect, or another doubt; inactive = no such curve, though single readings can be large; an effect the other way counts as inactive or inconclusive.
# What was measured:
# [1] = molecular target: Cytochrome P450 3A4 (Homo sapiens) (UniProt P08684); assay: qHTS Assay for Inhibitors and Substrates of Cytochrome P450 3A4 (AID 884); also: potency is read from the fitted curve at half-maximal effect; nearly all actives have a fitted effect of over 50% in size
# How it was run: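 20 nM human CYP3A4 with 25 uM Luciferin-PPXE (at KM) in 200 mM KPO4, preincubated 10 min with compound; NADPH regeneration started a 60 min RT reaction. Luciferin detected by luminescence, normalized to 57 uM ketoconazole as full inhibition.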
# [2] = molecular target: Cytochrome P450 3A4 (Homo sapiens) (UniProt P08684); assay: qHTS Assay for Activators of Cytochrome P450 3A4 (AID 885); also: nearly all actives have a fitted effect of over 65% in size
# How it was run: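 Quantitative HTS format: compounds preincubated with 20nM human CYP3A4 and Luciferin-PPXE substrate at KM, reaction started by NADPH regeneration, stopped after 60 min, luciferase luminescence read 20 min later.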
# [3] = molecular target: Cytochrome P450 2D6 (Homo sapiens) (UniProt P10635); assay: qHTS Assay for Inhibitors and Substrates of Cytochrome P450 2D6 (AID 891); also: nearly all actives have a fitted effect of over 60% in size; also: potency is read from the fitted curve at half-maximal effect
# How it was run: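 Human CYP2D6 (5 nM) with 30 uM Luciferin-ME EGE (at Km) in 100 mM KPO4, compound preincubated 10 min, then NADPH regeneration system for 60 min at room temperature. Luciferin read by luminescence; normalized to 1.43 uM quinidine.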
# [4] = molecular target: Cytochrome P450 2C19 (Homo sapiens) (UniProt P33261); assay: qHTS Assay for Inhibitors and Substrates of Cytochrome P450 2C19 (AID 899); also: potency is read from the fitted curve at half-maximal effect; nearly all actives have a fitted effect of over 60% in size
# How it was run: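 5 nM human CYP2C19 with 10uM Luciferin-H EGE (at KM) in 50mM KPO4, compound preincubated 10 min at 37C, then NADPH regeneration for 60 min at 37C. Luciferin read by luminescence after detection reagent; normalized to 57uM ketoconazole as full inhibition.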
# [5] = Confirmation and Secondary Assay for Modulators of Hemoglobin Beta Chain Splicing at IVS2 654 locus (AID 910);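 also: HeLa cells stably carrying EGFP split by mutant beta-globin IVS2-654 intron; % of control where 0% means no effect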
# How it was run: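 HeLa cells stably expressing EGFP interrupted by β-globin IVS2-654 intron, seeded overnight in Opti-MEM/2% FCS, then treated 2 days at 37 °C. Restored splicing read as total peak GFP intensity per well by laser scanning cytometry (488 nm excitation, 500–520 nm emission); 500 nM antisense PNA as control.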
# [6] = Confirmation and Secondary Assay for Modulators of Hemoglobin Beta Chain Splicing at IVS2 705 locus (AID 930);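 also: HeLa cells stably expressing the EGFP-705 splicing reporter; GFP fluorescence per well restored by corrected splicing of the IVS2-705 intron in EGFP; series mostly up to about 46 µM; % of control where 0% means no effect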
# How it was run: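 Stable HeLa line with EGFP disrupted by mutant beta-globin intron 2 (705). Overnight attachment, then 2 days of compound at 37C, 5% CO2. Signal: peak GFP intensity summed over objects 5-250 µm.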
# [7] = qHTS Assay for Identification of Small Molecule Agonists for Hypoxia Response Element Signaling Pathway (AID 914; active = well fitted activation curve with a large enough effect in the signal ratio, with a control signal flat, not every such curve was filed as active; the % refers to the signal ratio; also: % of control where 0% means no effect); details: ME-180 (cervical carcinoma) HRE-bla reporter, beta-lactamase ratio, CoCl2, 17 h; hits give high values
# How it was run: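 Reporter activity (beta-lactamase, CCF4 460nm/530nm ratio) in HRE-bla ME-180 cells is recorded after 17 h compound exposure with EC50 CoCl2 at 37 degrees Celsius. AC50 values come from titration data.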
# Chain of Cytochrome P450 2C19 (Homo sapiens) (P33261 whole entry, looked up): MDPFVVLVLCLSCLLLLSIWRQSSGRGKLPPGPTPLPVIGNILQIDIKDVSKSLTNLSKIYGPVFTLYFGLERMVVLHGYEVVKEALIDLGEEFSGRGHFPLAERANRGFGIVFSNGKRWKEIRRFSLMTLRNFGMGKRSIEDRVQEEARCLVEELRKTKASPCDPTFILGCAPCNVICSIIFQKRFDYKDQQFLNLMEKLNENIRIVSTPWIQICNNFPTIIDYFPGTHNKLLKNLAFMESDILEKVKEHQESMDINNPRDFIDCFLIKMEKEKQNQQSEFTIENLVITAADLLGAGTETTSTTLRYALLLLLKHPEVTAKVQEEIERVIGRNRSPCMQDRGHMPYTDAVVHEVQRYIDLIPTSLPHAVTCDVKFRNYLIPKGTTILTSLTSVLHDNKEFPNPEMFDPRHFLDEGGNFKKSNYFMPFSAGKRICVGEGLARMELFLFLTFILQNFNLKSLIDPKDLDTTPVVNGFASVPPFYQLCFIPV
# Chain of Cytochrome P450 3A4 (Homo sapiens) (P08684 whole entry, looked up): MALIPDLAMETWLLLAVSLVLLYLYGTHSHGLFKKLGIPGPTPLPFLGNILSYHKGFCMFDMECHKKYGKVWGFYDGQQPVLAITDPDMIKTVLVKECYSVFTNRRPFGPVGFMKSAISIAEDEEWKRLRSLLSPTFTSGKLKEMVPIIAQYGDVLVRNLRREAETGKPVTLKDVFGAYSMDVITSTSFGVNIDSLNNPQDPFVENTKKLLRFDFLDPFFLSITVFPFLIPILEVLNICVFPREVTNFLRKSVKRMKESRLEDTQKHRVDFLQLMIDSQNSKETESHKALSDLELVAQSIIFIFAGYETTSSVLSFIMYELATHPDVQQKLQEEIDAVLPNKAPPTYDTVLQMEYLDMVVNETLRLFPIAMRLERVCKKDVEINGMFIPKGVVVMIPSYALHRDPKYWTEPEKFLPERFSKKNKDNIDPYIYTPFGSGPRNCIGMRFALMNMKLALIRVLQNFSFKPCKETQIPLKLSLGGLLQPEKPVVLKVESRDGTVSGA
# Chain of Cytochrome P450 2D6 (Homo sapiens) (P10635 whole entry, looked up): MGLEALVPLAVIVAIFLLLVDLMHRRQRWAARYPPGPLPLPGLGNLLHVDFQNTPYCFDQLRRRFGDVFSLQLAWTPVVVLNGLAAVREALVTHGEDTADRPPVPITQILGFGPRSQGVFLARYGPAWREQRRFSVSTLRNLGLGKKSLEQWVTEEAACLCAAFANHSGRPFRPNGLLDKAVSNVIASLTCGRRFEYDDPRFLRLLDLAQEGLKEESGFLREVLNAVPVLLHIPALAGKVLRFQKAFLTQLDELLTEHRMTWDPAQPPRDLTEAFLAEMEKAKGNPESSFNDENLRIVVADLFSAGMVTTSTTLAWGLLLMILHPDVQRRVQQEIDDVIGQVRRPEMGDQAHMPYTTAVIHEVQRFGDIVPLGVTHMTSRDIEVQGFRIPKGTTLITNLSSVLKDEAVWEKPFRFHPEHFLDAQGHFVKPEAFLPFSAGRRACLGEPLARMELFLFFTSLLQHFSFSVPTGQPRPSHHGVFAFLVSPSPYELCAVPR
compound,measurement,setting,value
CCOC(=O)OCC1OC(C#Cc2ccccc2)C=CC1OC(=O)OCC (configuration not stated),Potency,[1],3.98 µM (active)
same,"activity change, positive = activation",[2],-79.4% [at 11.4 µM]
same,Potency,[3],inactive
same,Potency,[4],2.51 µM (active)
C=CCOC(=O)C(C(C)=O)C(NC(=O)OC)c1cccc(F)c1 (configuration not stated),Potency,[1],0.0794 µM (active)
same,"activity change, positive = activation",[2],-72.4% [at 11.4 µM]
same,Potency,[3],inactive
same,Potency,[4],0.1 µM (active)
OCC1OC(c2ccc3c(c2)OCO3)C=CC1Oc1cc(Cl)cc(Cl)c1 (configuration not stated),Potency,[1],0.316 µM (active)
same,"activity change, positive = activation",[2],-90.6% [at 11.4 µM]
same,Potency,[3],3.16 µM (active)
same,Potency,[4],0.0794 µM (active)
CCC1=C(OC(=O)N(CC)CC)N2C(=O)OC(=NCC(=O)OC)[C@]2(Cc2ccccc2)[C@H]2C1=CC[C@H]1C(=O)N(C)C(=O)[C@H]12,Potency,[1],10 µM (active)
same,Potency,[2],inactive
CC(=O)OC[C@H]1O[C@@H](O/N=C(\C)CCC(=O)OC[C@@H]2O[C@H](C#Cc3ccccc3)C=C[C@@H]2Oc2ccc(C)cc2)[C@H](OC(C)=O)[C@@H](OC(C)=O)[C@H]1OC(C)=O,Potency,[1],3.16 µM (active)
same,"activity change, positive = activation",[2],-90.4% [at 11.4 µM]
same,Potency,[3],3.98 µM (active)
CO/N=C(/C)CCC(=O)OC[C@@H]1O[C@H](C#Cc2ccccc2)C=C[C@@H]1Oc1ccc(C)cc1,Potency,[1],3.98 µM (active)
same,"activity change, positive = activation",[2],-90.5% [at 11.4 µM]
same,Potency,[3],inactive
same,Potency,[4],3.98 µM (active)
Cn1c(N)c(C(=O)COC(=O)c2cc(-c3ccccc3)nc3ccccc23)c(=O)n(C)c1=O,Potency,[1],12.6 µM (active)
same,Potency,[2],inactive
COc1c(O)c(O)cc2c1oc1c3ccccc3oc(=O)c21,Potency,[1],25.1 µM (active)
same,Potency,[2],inactive
COc1ccc(C#CC2C=CC(Oc3cc(C)cc(C)c3)C(CO)O2)cc1 (configuration not stated),Potency,[1],1.58 µM (active)
same,"activity change, positive = activation",[2],-94.5% [at 11.4 µM]
same,Potency,[3],3.98 µM (active)
same,Potency,[4],0.0631 µM (active)
CO[C@H]1COC(=O)[C@@H](Cc2ccccc2)NC(=O)[C@@H](C)COC(=O)CCC[C@@H]1C,Potency,[1],3.16 µM (active)
same,"activity change, positive = activation",[2],-63.9% [at 11.4 µM]
same,Potency,[3],inactive
C=CCC1C=CC(Oc2ccc(F)cc2C)C(CO)O1 (configuration not stated),Potency,[1],3.98 µM (active)
same,"activity change, positive = activation",[2],-81.3% [at 11.4 µM]
same,Potency,[3],inactive
same,Potency,[4],0.251 µM (active)
C=CCOC(=O)C(C(C)=O)C(NC(=O)OC)c1ccc(Cl)cc1 (configuration not stated),Potency,[1],1.26 µM (active)
same,"activity change, positive = activation",[2],-107% [at 11.4 µM]
same,Potency,[3],inactive
same,Potency,[4],0.251 µM (active)
O=C(/C=C\c1ccc2c(c1)OCO2)c1ccc(F)cc1,Potency,[1],3.16 µM (active)
same,"activity change, positive = activation",[2],-89.5% [at 11.4 µM]
same,Potency,[3],2 µM (active)
COC(=O)[C@@H]1CC[C@H](C)[C@@H](c2ccc(C)cc2)N1C(=O)c1ccc(/C=N\OC[C@@H](C)[C@H](OCc2ccccc2)C(C)C)cc1,Potency,[1],3.98 µM (active)
same,"activity change, positive = activation",[2],-66.5% [at 11.4 µM]
same,Potency,[3],3.98 µM (active)
C=C(C)C(O)/C=C/c1ccc(OC)cc1 (configuration not stated),Potency,[1],5.01 µM (active)
same,"activity change, positive = activation",[2],-85.8% [at 11.4 µM]
same,Potency,[3],inactive
COc1ccc(-c2cc(=O)c3ccccc3o2)cc1,Potency,[1],2 µM (active)
same,Potency,[2],inactive
same,outcome,[5],inactive
same,outcome,[6],inactive
C#CCCCO/N=C1/C[C@@H](O)[C@@H](O)[C@@H]2[C@@H]3C(=O)N(C4CCCCC4)C(=O)[C@H]3CC[C@@H]12,Potency,[1],3.16 µM (active)
same,"activity change, positive = activation",[2],-78.4% [at 11.4 µM]
same,activation,[7],-13.1%
COC(=O)C/C=C\[C@@H](C)[C@@H](/C=N\OC[C@@H]1O[C@H](c2ccccc2)C=C[C@@H]1Oc1ccc(OC)cc1)OC,Potency,[1],3.16 µM (active)
same,"activity change, positive = activation",[2],-96.1% [at 11.4 µM]
same,Potency,[4],1.58 µM (active)
C=CC(C1=CC(=O)C(OC)=CC1=O)c1ccc(OC)cc1 (configuration not stated),Potency,[1],25.1 µM (active)
same,Potency,[2],inactive
same,outcome,[5],inactive
same,outcome,[6],inactive
CC1(C)C(=O)C=C[C@@]2(C)C1C=C[C@@]1(C)C2CC[C@@]2(C)C(c3ccoc3)OC(=O)C3OC312 (some centres not stated),Potency,[1],7.94 µM (active)
same,Potency,[2],inactive
same,outcome,[5],inactive
same,outcome,[6],inactive
C=C1C2CC[C@@]3(C)C(c4ccoc4)OC(=O)C[C@@]13OC1CC(OC(C)=O)C(C)(C)C(CC(=O)OC)[C@@]12C (some centres not stated),Potency,[1],1.26 µM (active)
same,Potency,[2],inactive
same,outcome,[5],inactive
CC(=O)OCC1OC(c2ccc3c(c2)OCO3)C=CC1OC(C)=O (configuration not stated),Potency,[1],3.98 µM (active)
same,"activity change, positive = activation",[2],-75.4% [at 11.4 µM]
same,Potency,[4],0.316 µM (active)
O=C1C=CC(=C(c2ccc(O)cc2)c2ccc(O)cc2)C=C1,Potency,[1],20 µM (active)
same,Potency,[2],inactive
same,outcome,[5],inactive
same,outcome,[6],inactive
